High-throughput results (PubChem BioAssay)
HCV inh = blocks hepatitis C virus. Huh7.5.1 HCVcc-Cre infection, luciferase reporter, 44 h. Potency, µM (top dose mostly 41.8 µM), without a hit: top-dose activity change, negative = inhibition, hits mostly inhibitors. 3.4% of 340,000 active. AID 651820; active = well fitted inhibition curve with a large enough effect; inconclusive = small, poorly fitted or top-dose-only effect, or another doubt; inactive = no such curve, though single readings can be large or run the other way; note: potency is the fitted concentration of half-maximal effect
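Infectious HCV cell culture screen: compound-treated cells (1,000/well, pre-plated 4 h) are infected with HCVcc-Cre at roughly 0.5 moi and grown 44 h. Infection is quantified by luciferase signal after 15 min substrate incubation at room temperature.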
MARV entry inh = blocks Marburg virus binding to or entry into cells | Marburg virus pseudotyped entry inhibition, cell reporter | Potency, µM (top dose mostly 37.8 µM), without a hit: top-dose activity change, negative = inhibition, usual class: inhibitors | 1.8% of 300,000 active | AID 540276; calls by dose curve; tested in HEK293 cells; note: potency is the fitted concentration of half-maximal effect
HCMV inh = blocks human cytomegalovirus replication | HFF cells, HCMV-luciferase reporter, 72 h; active compounds read low | activity change, negative = inhibition, % at 57.5 µM | 4.5% of 410,000 active | AID 1259415; in the data active = activity change below about -60%; inconclusive = no clear call, values can overlap the other calls; inactive = above about -39%
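Steps: HFFs plated, 16 h 37C; compounds added; HCMV-luciferase added to MOI 1 PFU/cell; 72 h 37C; OneGlo reagent, 5 min room temperature; luminescence read, normalized to controls.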
Lassa entry inh = Lassa virus entry inhibition | Potency, µM (titrated, usually from 37.9 µM), for the others: at the top dose activity change, negative = inhibition, most hits filed as inhibitors | Lassa virus pseudotype entry inhibition, cell reporter | AID 540256 | 1.2% of 300,000 active; calls by dose curve; tested in HEK293 cells; note: potency is the fitted concentration of half-maximal effect; nearly all actives have a fitted effect of over 50% in size
FMDV antiviral = blocks foot and mouth disease virus; Potency, µM (titrated, usually from 57.9 µM), for the others: at the top dose activity change, negative = inhibition, hits mostly inhibitors; AID 1159524; 1.2% of 410,000 active; FMDV antiviral cell-based qHTS; calls by dose curve; tested in HEK293T cells; note: read-out not given here; potency is the fitted concentration of half-maximal effect; nearly all actives have a fitted effect of over 45% in size
* = called active by the depositor; [ ] = another dose, or the depositor's remark. Compounds with a hit are over-represented: about 7.9% of the library has one in this group of screens. % is set by controls: 0 for no effect and ±100 for the full control effect.

What do the screens show for `CC(C)c1ccccc1OCC(O)CN1CCN(S(=O)(=O)c2ccc([N+](=O)[O-])cc2)CC1` (stereo not drawn)?
HCV inh: 13µM*; MARV entry inh: inconclusive; HCMV inh: 23; Lassa entry inh: inconclusive; FMDV antiviral: inconclusive

How did O=C(NC1CCCCC1)C(c1cccnc1)N(C(=O)CCl)c1ccccc1Cl (stereo not drawn) do in these assays?
HCV inh: 3.2µM*; MARV entry inh: inconclusive; HCMV inh: -103*; Lassa entry inh: inconclusive; FMDV antiviral: -13%

What do the screens show for `CC1(C(=O)NS(=O)(=O)C2CC2)CCCN(C(=O)Cc2ccc(F)cc2)C1` (stereo not drawn)?
HCMV inh: -11; FMDV antiviral: -5%

How did CCN(CC)c1ccc(C2Nc3ccccc3-c3cc(C)nn32)cc1 (stereo not drawn) do in these assays?
MARV entry inh: -8%[46.1 µM]; HCMV inh: -3; Lassa entry inh: inconclusive; FMDV antiviral: -12%

Results for CC[N+](CC)(CC#Cc1ccccc1)CC#Cc1ccccc1 ?
HCV inh: -6%; MARV entry inh: inconclusive; HCMV inh: -30; Lassa entry inh: inconclusive; FMDV antiviral: inconclusive

Results for O=c1c(-c2cccs2)nc2cnc(N3CCNCC3)nc2n1CCc1ccccc1 ?
FMDV antiviral: -17%

Results for Cc1ccc(NC(=O)c2c(C)oc3ccc(O)c(CN4CCN(Cc5ccccc5)CC4)c23)cc1 ?
MARV entry inh: 10µM*; HCMV inh: -21; Lassa entry inh: inconclusive; FMDV antiviral: -19%

What do the screens show for `COC(=O)[C@]12C[C@H](CC(=O)NCc3cccc(C(F)(F)F)c3)C(=O)N(Cc3ccccc3)C1=C[C@H](C1CCCC1)O[C@@H]2C`?
HCMV inh: 97

How did C[C@@H]1O[C@H](O[C@H]2C[C@@H](O)[C@]3(CO)[C@H]4[C@H](O)C[C@]5(C)[C@@H](C6=CC(=O)OC6)CC[C@@]5(O)[C@H]4CC[C@]3(O)C2)[C@@H](O)[C@H](O)[C@H]1O do in these assays?
MARV entry inh: 0.065µM*

How did NC1(C(=O)O)CCCCC1 do in these assays?
MARV entry inh: inconclusive; Lassa entry inh: 5%

What do the screens show for `COc1ccc(-c2nc(C)ncc2N=Nc2ccccc2)cc1`?
HCV inh: 32µM*; MARV entry inh: -15%; HCMV inh: -35; Lassa entry inh: 2%; FMDV antiviral: -14%

Results for O=C(Nc1nncs1)c1cc2c(s1)CCC2 ?
HCV inh: 13%; MARV entry inh: inconclusive; HCMV inh: 63; Lassa entry inh: -10%[46.1 µM]; FMDV antiviral: -6%

What do the screens show for `c1ccc(-c2[nH]ncc2-c2ccnc(-c3ccc(OCCN4CCOCC4)cc3)c2)nc1`?
Lassa entry inh: 6%

Results for C[C@H]1[C@@H](Cc2cc(Cl)cc(Cl)c2)N(c2ccccc2)c2ccccc2CN1Cc1ccccc1 ?
HCMV inh: -19; FMDV antiviral: -5%

Results for O=[N+]([O-])c1cc(S(=O)(=O)C(F)(F)F)ccc1Sc1nc2ccccc2[nH]1 ?
HCV inh: inconclusive; MARV entry inh: inconclusive; HCMV inh: -103*; Lassa entry inh: inconclusive; FMDV antiviral: inconclusive

How did Cc1ccc(C(C)NC(=S)NCc2ccc(F)cc2)cc1C (stereo not drawn) do in these assays?
HCV inh: inconclusive; HCMV inh: -82*; FMDV antiviral: 2%

What do the screens show for `Cc1cc(C)nc(N2CCC(C(=O)NCc3cccs3)CC2)n1`?
MARV entry inh: 0%; HCMV inh: -93*; Lassa entry inh: -14%[14.3 µM]; FMDV antiviral: 24%

How did CC(C)CC(C(=O)NCC1CCN(Cc2ccc(F)cc2)CC1)N1Cc2ccccc2C1=O (stereo not drawn) do in these assays?
HCMV inh: -30; Lassa entry inh: inconclusive; FMDV antiviral: -13%

What do the screens show for `Cc1ccc(/C=N/NC(=O)c2c(-c3ccccc3)noc2C)o1`?
HCV inh: 0%; MARV entry inh: 19%; HCMV inh: inconclusive; Lassa entry inh: 5%; FMDV antiviral: -13%

What do the screens show for `CCNC(=O)CSc1nnc(CN2CCCCCC2=O)n1-c1ccccn1`?
HCV inh: 16%; MARV entry inh: 2%[46.1 µM]; HCMV inh: 11; Lassa entry inh: -3%; FMDV antiviral: -2%

Results for CCCCC(=O)Nc1c2c(nn1-c1cccc(C)c1C)CS(=O)(=O)C2 ?
HCV inh: 15%; HCMV inh: 45; FMDV antiviral: -17%

What do the screens show for `O=C(O)/C=C\C(=O)Nc1ccccc1C#Cc1ccc(Br)cc1`?
HCV inh: 4.5µM*; MARV entry inh: -1%; HCMV inh: 16; Lassa entry inh: -1%; FMDV antiviral: 14%

What do the screens show for `O=C(COC(=O)c1ccc[n+]([O-])c1)Nc1ccc(Cl)cc1[N+](=O)[O-]`?
HCV inh: 6%; MARV entry inh: -3%; HCMV inh: -6; Lassa entry inh: 4%; FMDV antiviral: 0%

What do the screens show for `CCOc1ccc(N2C(=O)C(c3nnnn3C(C)(C)C)N(Cc3ccc(OC)c(OC)c3)C2=O)cc1` (stereo not drawn)?
HCMV inh: -6

Results for CN1CC(=O)N/C1=N\C(=O)Nc1cccc(Cl)c1 ?
HCMV inh: 15

Results for COc1ccc(-c2nc(CS(=O)(=O)CC(=O)Nc3ccc(Cl)cc3)c(C)o2)cc1 ?
HCV inh: 10µM*; MARV entry inh: -1%; HCMV inh: 50; FMDV antiviral: 21%

Results for CC(C)C[C@H](N)c1nnc(S(=O)(=O)Cc2ccc(F)cc2)o1 ?
HCV inh: 8%; MARV entry inh: inconclusive; Lassa entry inh: inconclusive; FMDV antiviral: 22µM*

How did C#CCn1c(S(=O)(=O)Cc2ccccc2Cl)nc(-c2ccccc2)c1-c1ccccc1 do in these assays?
HCV inh: 5%; MARV entry inh: -7%; HCMV inh: -70*; FMDV antiviral: -17%

What do the screens show for `CCOC(=O)c1c2c3c(c(Cl)ccc3[nH]c1=O)C(=O)c1ccccc1-2`?
HCV inh: -24%; MARV entry inh: -3%[46.1 µM]; HCMV inh: -97*; Lassa entry inh: -22%[46.1 µM]; FMDV antiviral: -20%

How did COc1ccc(/C=C/C(=O)c2ccccc2O)cc1CN1CCOCC1 do in these assays?
HCV inh: inconclusive; MARV entry inh: 11µM*; Lassa entry inh: inconclusive; FMDV antiviral: inconclusive

Results for Cc1cc(C(=O)N/N=C/c2cc(N=Nc3ccccc3)ccc2O)n[nH]1 ?
HCV inh: 22µM*; MARV entry inh: 0.5µM*; Lassa entry inh: 11µM*; FMDV antiviral: 10%

What do the screens show for `Cc1ccc(N(C(=O)c2snc(C(N)=O)c2N)C(C(=O)NCC2CCCO2)c2ccc3ncccc3c2)cc1` (stereo not drawn)?
HCV inh: -22%; MARV entry inh: -26%; HCMV inh: -20; Lassa entry inh: -4%; FMDV antiviral: -8%
